# In PubChem BioAssay (NCI):
# The panel holds about 79,000 compounds, 15% with a hit somewhere; the sample as a whole holds those more often. A number with no mark means an inactive call. The source made the active and inactive calls. Cut-off read from the data, not from the text of the source: active = growth inhibition above about 70%; inactive = the rest.
# Experiments:
# [1] = NCI Yeast Anticancer Drug Screen. Data for the rad50 strain (AID 155);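 note: 0% = growth of vehicle-only cultures of the same strain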; conditions: S. cerevisiae rad50 strain growth inhibition, hits give high values
# Summary of the method: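 Yeast carrying a defined DNA repair defect were exposed to test compounds, and growth was compared with vehicle-treated controls to give percent inhibition.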
# [2] = NCI Yeast Anticancer Drug Screen. Data for the mec2-1 strain (AID 157); conditions: S. cerevisiae mec2-1 strain, hits give high values
# Summary of the method: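 Strain: mec2-1 (DNA repair/cell cycle alteration). Compound exposure, then growth measured; inhibition expressed relative to vehicle.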
# [3] = NCI Yeast Anticancer Drug Screen. Data for the sgs1 mgt1 strain (AID 161);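 note: 0% = growth of cultures given vehicle only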; conditions: S. cerevisiae sgs1 mgt1 strain, hits give high values
# Summary of the method: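 Mutant yeast exposed to compound; growth scored against vehicle-only wells.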
# [4] = NCI Yeast Anticancer Drug Screen. Data for the cln2 rad14 strain (AID 165);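 note: 0% = growth equal to vehicle treated cultures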; conditions: S. cerevisiae cln2 rad14 strain, hits give high values
# Summary of the method: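 Compounds are applied to the cln2 rad14 yeast strain, and growth is then compared with that of vehicle-treated cultures to give inhibition.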
# [5] = NCI Yeast Anticancer Drug Screen. Data for the bub3 strain (AID 167); conditions: S. cerevisiae bub3 mutant strain, hits give high values
# Summary of the method: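 Compounds were applied to a genetically altered yeast strain carrying a cell-cycle control defect. Growth inhibition was scored against vehicle-treated controls.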
# [6] = NCI Yeast Anticancer Drug Screen. Data for the mlh1 rad18 strain (AID 175); conditions: S. cerevisiae mlh1 rad18 strain growth inhibition, hits give high values
# Summary of the method: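 Read-out is yeast growth inhibition, calculated against vehicle-only controls. The compound was applied to a strain engineered with DNA damage repair alterations.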
# [7] = at 5.0 µM (retest, dose inferred, filed as 0.5)
# [8] = at 50.0 µM (retest, dose inferred, filed as 5.0)
SMILES,"growth inhibition [1, 7]","growth inhibition [1, 8]",growth inhibition ([1]; at 50.0 µM),"growth inhibition [2, 7]","growth inhibition [2, 8]",growth inhibition ([2]; at 50.0 µM),"growth inhibition [3, 7] [%]","growth inhibition [3, 8]",growth inhibition ([3]; at 50.0 µM),"growth inhibition [4, 7] [%]","growth inhibition [4, 8]",growth inhibition ([4]; at 50.0 µM),"growth inhibition [5, 7]","growth inhibition [5, 8]",growth inhibition ([5]; at 50.0 µM),"growth inhibition [6, 7]","growth inhibition [6, 8]",growth inhibition ([6]; at 50.0 µM)
Cc1ccc2c(c1)C(O)(c1ccccc1)C(c1ccccc1)C(c1ccccc1)O2 (configuration not stated),78% (active),83% (active),93.9% (active),56%,92% (active),94.3% (active),69,87% (active),93.7% (active),59,62%,90.4% (active),87% (active),91% (active),89.5% (active),66%,88% (active),93.6% (active)
COc1cc(C(c2cc3c(cc2O)OCO3)N2CCN(C(c3cc(OC)c(O)c(OC)c3)c3cc4c(cc3O)OCO4)CC2)cc(OC)c1O (configuration not stated),-3%,7%,26.3%,1%,16%,41%,-2,15%,43.6%,0,-12%,-36.5%,1%,10%,33.8%,0%,7%,51.2%
Oc1ccc2c(c1)Cc1ccccc1-2,1%,70% (active),93.2% (active),0%,28%,87.1% (active),1,28%,53%,-8,70% (active),88.3% (active),-2%,82% (active),98.2% (active),-1%,72% (active),93.1% (active)
CC(=O)NS(=O)(=O)c1ccc(N=Cc2cc(Cl)cc(Cl)c2O)cc1,25%,98% (active),83% (active),19%,99% (active),92.1% (active),13,79% (active),44.5%,46,98% (active),87.8% (active),44%,99% (active),90.7% (active),67%,99% (active),88% (active)
Nc1[nH]cnc(=S)c1NC=O,-1%,-4%,13.9%,-1%,-5%,2.8%,-2,-5%,35%,-4,-5%,0.4%,0%,-3%,42.3%,-3%,-3%,-1.9%
O=[N+]([O-])/C(Cl)=C(/C(Cl)=C(Cl)Cl)N1CCCCC1,-3%,16%,28.6%,8%,25%,11.7%,14,27%,34.1%,13,22%,1.5%,22%,34%,23.6%,2%,27%,43.1%
COc1cc2c(cc1O)C(O)CCCC2 (configuration not stated),-146%,-152%,6.6%,-45%,-55%,-14.6%,-62,-32%,41.8%,-52,-61%,-4.15%,-64%,-75%,-6.4%,-147%,-108%,12.3%
Cc1ccc(S(=O)(=O)NCCCOS(=O)(=O)c2ccc(C)cc2)cc1,20%,46%,22.8%,16%,33%,0.15%,34,65%,28.9%,34,63%,29.9%,37%,66%,29.4%,15%,53%,45.9%
COC(=O)c1nc(=S)[nH]c(C(=O)OC)c1C(=O)c1ccc(O)c(OC)c1,-6%,95% (active),98.5% (active),-7%,97% (active),78.3% (active),-16,96% (active),98.4% (active),-4,90% (active),47%,1%,96% (active),84.3% (active),7%,97% (active),96.3% (active)
COc1ccc(/C=C2\CCC(CN3CCOCC3)C2=O)cc1 (configuration not stated),65%,99% (active),93.5% (active),92% (active),100% (active),93.8% (active),55,99% (active),93.2% (active),46,99% (active),91.8% (active),96% (active),99% (active),92.7% (active),89% (active),97% (active),89.7% (active)
C=C1CC2(OC1=O)C(=O)N(C)c1ccccc12 (configuration not stated),-118%,63%,84.5% (active),-31%,52%,87.5% (active),-38,67%,82.6% (active),-49,22%,15%,-47%,73% (active),88.2% (active),-111%,71% (active),91.7% (active)
CN(C)Cc1cc(N=Nc2ccc(Cl)c(Cl)c2)ccc1O,-16%,46%,86.5% (active),-11%,31%,64.4%,-20,44%,82.7% (active),-31,34%,71.8% (active),-33%,40%,88.5% (active),0%,56%,84.7% (active)
C/C(=N/NC(=S)Nc1ccc([N+](=O)[O-])cc1)c1cccc(/C(C)=N\NC(=S)Nc2ccc([N+](=O)[O-])cc2)n1,14%,50%,19.6%,5%,72% (active),0.15%,15,87% (active),35.5%,19,82% (active),-7.35%,21%,94% (active),2.45%,10%,61%,14.4%
Oc1cc2c(cc1C(c1ccc(Cl)cc1)N1CCOCC1)OCO2 (configuration not stated),1%,98% (active),99% (active),-1%,99% (active),99.2% (active),7,99% (active),99% (active),-8,83% (active),96.5% (active),-7%,98% (active),98.9% (active),0%,99% (active),98.8% (active)
CC(Cc1ccccc1)NN1CCOC(c2ccccc2)C1C (configuration not stated),2%,66%,32.1%,-2%,56%,56.8%,0,78% (active),64.2%,-1,16%,13.1%,9%,59%,46%,-3%,72% (active),73% (active)
Cc1ccc(S(=O)(=O)N/N=c2\c(C)c(C3=NS(=O)(=O)c4cc(S(N)(=O)=O)c(Cl)cc4N3)oc3c(Cl)cc(Cl)cc23)cc1,40%,63%,77.9% (active),32%,55%,47%,28,59%,56.5%,33,60%,65.9%,33%,73% (active),60.5%,44%,69%,59.2%
COC(=O)Nc1nc2ccc(C(C)(O)c3cccs3)cc2[nH]1 (configuration not stated),-2%,92% (active),97% (active),-8%,95% (active),98.2% (active),3,95% (active),98% (active),-15,87% (active),92.2% (active),-3%,94% (active),97.1% (active),-5%,95% (active),97.8% (active)
CC1=C(C#N)C(=O)N(C)C(=O)C1(Cl)Cl,-2%,-12%,-1.3%,0%,-2%,-8.1%,1,-3%,-7.45%,0,-12%,14.6%,3%,4%,5.05%,1%,-3%,9.45%
C/C(=N\NC(=S)N1CC(C)OC(C)C1)c1ncccn1 (configuration not stated),53%,81% (active),99.5% (active),43%,100% (active),99.4% (active),52,100% (active),99.5% (active),52,99% (active),99.2% (active),44%,99% (active),99.3% (active),80% (active),99% (active),99.3% (active)
